Source: PubChem BioAssay AID1159580 (chemical genetic matrix, 2015)
Screen size: about 5,500 compounds; about 2,000 (36%) were called active. Inconclusive results (about 18%) are left out. Cut-off read from the data, not from the text of the source: active = normalized growth mostly below about 0.91 (no sharp cut-off); inconclusive = no clear call, values can overlap the other calls; inactive = mostly above about 0.92. Some of the results follow.

Assay: chemical genetic growth profiling, strain panel (AID 1159580);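 note: tested at 20 µM; growth read once vehicle control cultures reached saturation at 30 °C; 1 = growth at the plate median or of vehicle wells; lower values mean less growth of the strain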
Conditions: growth OD
[1] = S. cerevisiae deletion strains, locus YDL101C, strain DUN1, hits give low values
[2] = S. cerevisiae deletion strains, locus YHR030C, strain SLT2, hits give low values
[3] = S. cerevisiae deletion strains, locus YAL013W, strain DEP1, hits give low values
[4] = S. cerevisiae deletion strains, locus YBR229C, strain ROT2, hits give low values
[5] = S. cerevisiae deletion strains, locus YDL134C, strain PPH21, hits give low values
[6] = S. cerevisiae deletion strains, locus YDR150W, strain NUM1, hits give low values
[7] = S. cerevisiae deletion strains, locus YEL061C, strain CIN8, hits give low values
[8] = S. cerevisiae deletion strains, locus YGR078C, strain PAC10, hits give low values
[9] = S. cerevisiae deletion strains, locus YGR229C, strain SMI1, hits give low values
[10] = S. cerevisiae deletion strains, locus YHR087W, strain rtc3, hits give low values
[11] = S. cerevisiae deletion strains, locus YJL187C, strain SWE1, hits give low values
[12] = S. cerevisiae deletion strains, locus YJR043C, strain POL32, hits give low values
[13] = S. cerevisiae deletion strains, locus YJR075W, strain HOC1, hits give low values
[14] = S. cerevisiae deletion strains, locus YLR039C, strain RIC1, hits give low values
[15] = S. cerevisiae deletion strains, locus YLR058C, strain SHM2 (second series), hits give low values
[16] = S. cerevisiae deletion strains, locus YLR085C, strain ARP6, hits give low values
[17] = S. cerevisiae deletion strains, locus YLR262C, strain YPT6, hits give low values
[18] = S. cerevisiae deletion strains, locus YML094W, strain GIM5, hits give low values
[19] = S. cerevisiae deletion strains, locus YMR219W, strain ESC1, hits give low values
[20] = S. cerevisiae deletion strains, locus YMR263W, strain SAP30, hits give low values
[21] = S. cerevisiae deletion strains, locus YNL153C, strain GIM3, hits give low values
[22] = S. cerevisiae deletion strains, locus YNL298W, strain CLA4 (second series), hits give low values
[23] = S. cerevisiae deletion strains, locus YNL322C, strain KRE1, hits give low values
[24] = S. cerevisiae deletion strains, locus YNR030W, strain Alg12, hits give low values
[25] = S. cerevisiae deletion strains, locus YPL055C, strain LGE1, hits give low values
[26] = S. cerevisiae deletion strains, locus YPL241C, strain CIN2, hits give low values
[27] = S. cerevisiae deletion strains, locus YPR135W, strain CTF4, hits give low values
[28] = S. cerevisiae strains, strain wild type, hits give low values
[29] = S. cerevisiae deletion strains, locus YKL190W, strain CNB1, hits give low values
[30] = S. cerevisiae deletion strains, locus YOL006C, strain TOP1, hits give low values

Measured: normalized growth

O=[N+]([O-])c1cnc(Sc2nnc(SCc3cccc(C(F)(F)F)c3)s2)s1
active: S. cerevisiae deletion strains, locus YAR019C, strain CDC15, hits give low values 0.098 | S. cerevisiae deletion strains, locus YBL105C, strain PKC1, hits give low values 0.0818 | S. cerevisiae deletion strains, locus YBR135W, strain CKS1, hits give low values 0.0984 | S. cerevisiae deletion strains, locus YBR136W, strain MEC1, hits give low values 0.0945 | S. cerevisiae deletion strains, locus YBR160W, strain CDC28, hits give low values 0.0963 | S. cerevisiae deletion strains, locus YDL017W, strain CDC7, hits give low values 0.0822 | S. cerevisiae deletion strains, locus YDL028C, strain MPS1, hits give low values 0.111 | [1] 0.107 | S. cerevisiae deletion strains, locus YDL108W, strain KIN28, hits give low values 0.0971 | S. cerevisiae deletion strains, locus YDL132W, strain cdc53, hits give low values 0.0889 | S. cerevisiae deletion strains, locus YDL214C, strain PRR2, hits give low values 0.106 | S. cerevisiae deletion strains, locus YDR052C, strain DBF4, hits give low values 0.0805 | S. cerevisiae deletion strains, locus YDR054C, strain cdc34, hits give low values 0.0921 | S. cerevisiae deletion strains, locus YDR226W, strain ADK1, hits give low values 0.0971 | S. cerevisiae deletion strains, locus YDR477W, strain SNF1, hits give low values 0.101 | S. cerevisiae deletion strains, locus YER123W, strain YCK3, hits give low values 0.111 | S. cerevisiae deletion strains, locus YER133W, strain GLC7, hits give low values 0.107 | S. cerevisiae deletion strains, locus YFL009W, strain cdc4, hits give low values 0.102 | S. cerevisiae deletion strains, locus YFL029C, strain CAK1, hits give low values 0.098 | S. cerevisiae deletion strains, locus YFR003C, strain YPI1, hits give low values 0.0893 | S. cerevisiae deletion strains, locus YFR019W, strain FAB1, hits give low values 0.106 | S. cerevisiae deletion strains, locus YFR028C, strain CDC14, hits give low values 0.0995 | S. cerevisiae deletion strains, locus YGR040W, strain KSS1, hits give low values 0.0976 | S. cerevisiae deletion strains, locus YGR052W, strain FMP48, hits give low values 0.101 | S. cerevisiae deletion strains, locus YGR092W, strain DBF2, hits give low values 0.0989 | [2] 0.131 | S. cerevisiae deletion strains, locus YHR079C, strain IRE1, hits give low values 0.0953 | S. cerevisiae deletion strains, locus YHR082C, strain KSP1, hits give low values 0.13 | S. cerevisiae deletion strains, locus YHR205W, strain SCH9, hits give low values -0.0106 | S. cerevisiae deletion strains, locus YIL147C, strain SLN1, hits give low values 0.102 | S. cerevisiae deletion strains, locus YJL095W, strain BCK1, hits give low values 0.118 | S. cerevisiae deletion strains, locus YJL128C, strain PBS2, hits give low values 0.0978 | S. cerevisiae deletion strains, locus YJL157C, strain FAR1, hits give low values 0.0837 | S. cerevisiae deletion strains, locus YJR016C, strain ILV3, hits give low values 0.0869 | S. cerevisiae deletion strains, locus YJR066W, strain TOR1 (second series), hits give low values 0.0917 | S. cerevisiae deletion strains, locus YJR066W, strain TOR1, hits give low values 0.122 | S. cerevisiae deletion strains, locus YKL048C, strain ELM1, hits give low values 0.111 | S. cerevisiae deletion strains, locus YKL067W, strain YNK1, hits give low values 0.105 | S. cerevisiae deletion strains, locus YKL101W, strain HSL1, hits give low values 0.1 | S. cerevisiae deletion strains, locus YKL193C, strain SDS22, hits give low values 0.0958 | S. cerevisiae deletion strains, locus YKL203C, strain TOR2, hits give low values 0.111 | S. cerevisiae deletion strains, locus YLR113W, strain HOG1, hits give low values 0.127 | S. cerevisiae deletion strains, locus YLR133W, strain CKI1, hits give low values 0.0966 | S. cerevisiae deletion strains, locus YLR403W, strain SFP1, hits give low values -0.00531 | S. cerevisiae deletion strains, locus YML070W, strain DAK1, hits give low values 0.103 | S. cerevisiae deletion strains, locus YMR001C, strain CDC5, hits give low values 0.0974 | S. cerevisiae deletion strains, locus YMR205C, strain PFK2 (second series), hits give low values 0.101 | S. cerevisiae deletion strains, locus YMR277W, strain FCP1, hits give low values 0.0974 | S. cerevisiae deletion strains, locus YNL006W, strain LST8, hits give low values 0.0863 | S. cerevisiae deletion strains, locus YNL020C, strain ARK1, hits give low values 0.109 | S. cerevisiae deletion strains, locus YNL161W, strain CBK1, hits give low values 0.0953 | S. cerevisiae deletion strains, locus YNL183C, strain NPR1, hits give low values 0.093 | S. cerevisiae deletion strains, locus YNL207W, strain RIO2, hits give low values 0.0918 | S. cerevisiae deletion strains, locus YNL222W, strain SSU72, hits give low values 0.1 | S. cerevisiae deletion strains, locus YNL307C, strain MCK1 (second series), hits give low values 0.108 | S. cerevisiae deletion strains, locus YOL078W, strain AVO1, hits give low values 0.0995 | S. cerevisiae deletion strains, locus YOL136C, strain PFK27, hits give low values 0.0976 | S. cerevisiae deletion strains, locus YOR061W, strain CKA2, hits give low values 0.0984 | S. cerevisiae deletion strains, locus YOR119C, strain RIO1, hits give low values 0.105 | S. cerevisiae deletion strains, locus YOR231W, strain MKK1, hits give low values 0.0992 | S. cerevisiae deletion strains, locus YOR329C, strain SCD5, hits give low values 0.0854 | S. cerevisiae deletion strains, locus YPL031C, strain PHO85, hits give low values 0.103 | S. cerevisiae deletion strains, locus YPL153C, strain RAD53, hits give low values 0.0944 | S. cerevisiae deletion strains, locus YPL204W, strain HRR25, hits give low values 0.107 | S. cerevisiae deletion strains, locus YPL209C, strain IPL1, hits give low values 0.0842 | S. cerevisiae deletion strains, locus YPL256C, strain CLN2, hits give low values 0.133 | S. cerevisiae deletion strains, locus YPR025C, strain CCL1, hits give low values 0.0989 | S. cerevisiae deletion strains, locus YPR106W, strain ISR1, hits give low values 0.0861 | S. cerevisiae deletion strains, locus YPR111W, strain DBF20, hits give low values 0.0999 | S. cerevisiae deletion strains, strain NNK1, hits give low values 0.0942 | S. cerevisiae deletion strains, strain TSCII, hits give low values 0.102

S=c1[nH]nc(SCCSc2n[nH]c(=S)s2)s1
active: [11] 0.93
inactive: [3] 0.969 | [4] 1.04 | [1] 0.947 | [5] 0.993 | [6] 1.03 | [7] 1.02 | [8] 0.952 | [9] 0.987 | [2] 1.1 | [10] 1.02 | [12] 1.02 | [13] 1.06 | [14] 1 | [15] 0.989 | [16] 0.945 | [17] 1.16 | [18] 0.988 | [19] 0.969 | [20] 0.994 | S. cerevisiae deletion strains, locus YMR307W, strain GAS1, hits give low values 1 | [21] 1 | [22] 0.963 | [23] 0.987 | [24] 0.989 | [25] 0.965 | [26] 0.984 | [27] 1.02 | [28] 0.988

FC(F)(F)c1cccc(CSc2n[nH]c(=S)s2)c1
inactive: [6] 0.903 | [2] 0.728 | [17] 0.838 | [18] 0.914
active: [3] 0.774 | [4] 0.479 | [1] 0.522 | [5] 0.883 | [7] 0.861 | [8] 0.427 | [10] 0.592 | [11] 0.51 | [12] 0.791 | [13] 0.31 | [29] 0.887 | [14] 0.706 | [15] 0.797 | [16] 0.593 | [19] 0.606 | [20] 0.763 | [21] 0.533 | [22] 0.787 | [23] 0.873 | [24] 0.824 | [30] 0.409 | [26] 0.833 | [27] 0.638

O=[N+]([O-])c1ccccc1SCc1n[nH]c(=S)n1-c1cccc(C(F)(F)F)c1
inactive: [3] 0.973 | [4] 0.991 | S. cerevisiae deletion strains, locus YCL061C, strain MRC1, hits give low values 0.989 | [1] 1 | [5] 1.01 | [6] 1.01 | [7] 0.969 | [8] 0.967 | [9] 0.994 | [2] 1.04 | [10] 1.01 | [12] 0.999 | [13] 1.02 | [29] 0.974 | [14] 0.988 | [15] 0.996 | [16] 0.87 | [17] 1.01 | [18] 0.967 | [19] 0.992 | [20] 1 | [21] 1.03 | [22] 0.932 | [23] 0.97 | [24] 0.94 | [30] 0.886 | [25] 0.99 | [26] 0.985 | [27] 1.13 | [28] 0.975
